Screens (PubChem)
An excerpt weighted towards active compounds, which were near 11% of everything screened.
hNpr1 antagonist – Natriuretic polypeptide receptor (hNpr1) antagonism - Primary qHTS; Potency, µM (series often up to 46.3 µM), inactives show at the top dose activity change, negative = inhibition, hits mostly inhibitors; 76,000 compounds, 1.6% hits; HEK293 hNpr1 GloSensor cGMP, ANP-stimulated luminescence; calls by dose curve; note: nearly all actives have a fitted effect of over 60% in size
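HEK293 cells stably expressing human Npr1 and cGMP GloSensor pGS-40F, loaded 2 h with 2% GloSensor reagent, given compound 30 min at room temperature. Luminescence read before and 20 min after 0.1 nM hNppA.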
FLuc inh – Firefly luciferase inhibition profiling of diverse chemical library using quantitative high-throughput screening | Potency, µM (series often up to 115 µM), hits mostly inhibitors | Luciferin 4-monooxygenase (Photinus pyralis), P08659 | purified P. pyralis luciferase, luminescence, biochemical | 76,000 compounds, 2.5% hits | AID 1347043, 2019; note: nearly all actives have a fitted effect of over 65% in size
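Luminescence read by CCD imaging after purified firefly luciferase (10nM final) was added to substrate buffer holding 10uM D-luciferin and 10uM ATP, pH 7.5, pre-dosed with compound.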
NIH3T3 tox – Cytotoxic Profiling in NIH 3T3 Cell Line of Diverse Libraries Using Quantitative High-Throughput Screening | 94,000 compounds, 4.3% hits | NIH 3T3 viability, CellTiter-Glo ATP luminescence, 48-72 h | Potency, µM (series often up to 96.7 µM), for the others: at the highest dose activity change, negative = cytotoxicity, actives largely listed as inhibitors; note: nearly all actives have a fitted effect of over 55% in size
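Mouse fibroblast NIH 3T3 cells, 400 per well, received compound via pintool and were incubated for 48 or 72 hr prior to CellTiter-Glo ATP luminescence measurement.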
HEK cytotox – Cytotoxic Profiling in HEK 293 Cell Line of Diverse Libraries Using Quantitative High-Throughput Screening. HEK 293 viability, ATP luminescence (CellTiter-Glo), 48-72 h. AID 1345083, 2018. 94,000 compounds, 6.6% hits. Potency, µM (top dose mostly 115 µM), inactives show at the top dose activity change, negative = cytotoxicity, most hits filed as inhibitors; note: nearly all actives have a fitted effect of over 60% in size
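Read-out: CellTiter-Glo ATP luminescence. Cells: HEK 293, 250 cells/well. Exposure: 48 or 72 hr, 37 degree Celsius.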
* marks the source's active call; other numbers are inactive results; i = inactive; u = inconclusive; x = no result shown; [ ] = remark or other dose. Unless noted, calls come from the whole dose curve; as a rule, active = well fitted curve in the direction sought with a large enough effect; inconclusive = small, poorly fitted or top-dose-only effect, or another doubt; inactive = no such curve, though single readings can be large; an effect the other way counts as inactive or inconclusive. % is set by controls: 0 for no effect and ±100 for the full control effect; potency is the fitted concentration of half-maximal effect.

SMILES	hNpr1 antagonist	FLuc inh	NIH3T3 tox	HEK cytotox
O=C(NC[C@H]1COCc2nc3cc(F)ccc3n21)c1ccccc1	4%[70.6 µM]	i	-16%[138 µM]	-9%[172 µM]
Cn1nccc1C(=O)N1CCC2(CC1)OC(=O)N(Cc1ccccc1)C2(C)c1cccnc1 (centres undefined)	0%	i	28µM*	i
O=C(NCc1ccc(Cl)cc1)c1ccc2nnc(Cc3ccco3)n2c1	x	x	u	0%
CC1=C[C@@H](CNC(=O)c2ccncc2)[C@H](C(C)C)C[C@H]1Cc1nnc(-c2ccncc2)o1	u	i	u	79µM*
c1ccc(-c2cnc([C@@H]3COCCN3Cc3cccnc3)[nH]2)cc1	-4%[70.6 µM]	i	-2%[174 µM]	3%[172 µM]
CN(C)C(C(=O)N(Cc1cccc(O)c1)C1CC1)c1ccccc1F (centres undefined)	-3%	i	-22%	u
Cc1ccc([S+](=O)([O-])NC2CCN(Cc3cccc(-c4cccc(C)c4)c3)CC2)cc1	x	x	16µM*	25µM*
COCCNC(=O)c1nc(-c2ccsc2)c2ccccn12	0%[70.6 µM]	u	-18%[138 µM]	u
COC(=O)C1=C(C)N=C2SC=C(CC(=O)NCc3ccc(F)cc3)N2C1c1cccc(OC)c1 (centres undefined)	-8%	i	u	40µM*
CC1(C)[C@H](Cc2cc(COc3ccccc3)on2)C[C@@H]1NC(=O)C1CCC1	u	i	u	35µM*
CCC(=O)N1CCOc2ccc(CN3CCc4ccccc4C3)cc2C1	2%	i	-24%	u
O=C(NCc1cccc(Cl)c1)c1ccc2nnc(Cc3ccco3)n2c1	x	x	u	-13%
O=C(NCC1CC1)C1CCN(c2nccc(Nc3ccccc3Cl)n2)CC1	x	x	32µM*	32µM*
O=C1[C@@H]2C[C@@H](CN2C(=O)c2cccnc2)Oc2ccccc2N1Cc1ccc(OC(F)(F)F)cc1	3%	i	-20%	u
Cc1ccc(-n2c(C3CCN(C(=O)Cc4ccccc4Cl)CC3)n[nH]c2=O)cc1	-2%	i	u	-1%
O=C(c1ccccc1Cl)N1CCC2(CC1)NC(=O)N(Cc1ccc(F)cc1)C2=O	u	i	u	u
COc1ccc(-c2noc(-c3cccn3CC(=O)Nc3cccc(Cl)c3C)n2)cc1F	1%	i	1%	-1%
O=C(NCc1ccccc1)c1ccccc1OC1CN(Cc2cccnc2Cl)C1	x	x	u	45µM*
COC[C@@H]1CN(C(=O)c2cccnc2)C[C@H]1c1ccccn1	x	x	-4%	i
CN1c2cc(C(=O)N3CCN(c4ccc(Cl)cc4)CC3)ccc2C(=O)N2CCCCC21 (centres undefined)	u	i	-28%	u
Oc1ccc(-c2nc(C3CC3)nc3c2CN(Cc2ccccc2C(F)(F)F)CC3)cc1	7%	i	u	u
Cc1ccccc1C(=O)N1CCCC1C(=O)N1CCC(N2Cc3cccn3C2=O)CC1 (centres undefined)	x	x	-24%	-3%
Cc1ccc(-c2noc([C@@H]3Cc4nc[nH]c4CN3C(=O)CCC(=O)O)n2)cc1	-3%[70.6 µM]	u	-21%[174 µM]	-12%[172 µM]
CC(C)CCNC(=O)C12CCCC=C1N(c1ccccc1)C(=O)CC2 (centres undefined)	x	x	-7%	-12%
Cc1ccccc1CC(=O)N1CCC(n2cc(-c3nc(-c4ccccc4)no3)nn2)CC1	0%	i	-4%	-22%
SMILES	hNpr1 antagonist	FLuc inh	NIH3T3 tox	HEK cytotox
CC(=O)N1CCC(Cc2ccc(C(=O)Nc3ccc(C)cc3)cc2)CC1	10µM*	u	u	u
CC(C)(C)C(=O)NCCNC(=O)c1ccc(-c2cccc(C(F)(F)F)c2)cc1	x	x	u	28µM*
Cc1cccc2c1O[C@H]1[C@H](C(=O)O)CN(C(=O)c3ncoc3-c3ccccc3)[C@@H]21	x	x	u	-17%
Cc1ccc(C2=NC3(CCN(C(=O)c4ccc5[nH]ccc5c4)CC3)ON2)cc1	-10%	u	u	u
Cc1cc2c(-c3ccc(CO)cc3)nc(-c3c(C)noc3C)cc2[nH]1	-1%[70.6 µM]	i	10µM*	u
O=C(N[C@H]1CCN2C(=O)c3cc(Br)ccc3NC(=O)[C@@H]2C1)c1ccco1	2%[70.6 µM]	i	89µM*	u
O=C(CCC[C@@H]1[C@H]2CCCN3CCC[C@@H](CN1S(=O)(=O)c1cccc(F)c1)[C@@H]23)N1CCOCC1	1%	i	i	-6%
CCOC(=O)c1ccc(NC(=O)c2ccc3c(c2)N(CC)C2CCCCN2C3=O)cc1 (centres undefined)	-25%	i	u	35µM*
COc1cccc(CNC(=O)c2ccc3nnc(-c4cc[nH]c4)n3c2)c1	x	x	-28%	-3%
CC#CCn1cc2c3c(cccc31)[C@H](CC(C)C)N[C@H](C(=O)N1CCN(C)CC1)C2	2%[70.6 µM]	i	89µM*	u
CC(C)(C)NC(=O)NCc1nnc2n1C(C(=O)NCc1cccs1)CC2 (centres undefined)	x	x	-15%	0%
CC1=C[C@@H](CNC(=O)N2CCOCC2)[C@H](C(C)C)C[C@H]1Cc1nc2ccccc2n1C	u	i	63µM*	63µM*
Cc1nn(-c2ccccc2)c2c1C(C1CC1)N(C1CN(C(=O)c3ccncc3)C1)C2=O (centres undefined)	x	x	-1%	4%
COc1cccc(C(=O)N2CCC(N(C(=O)C3CC3)C3CCOCC3)CC2)c1	5%	i	-2%	8%
Cc1ccc(C(=O)N2CCC(CCC(=O)N3CCN(c4ccccn4)CC3)CC2)cc1	u	20µM*	-28%	u
c1coc(CN2CC(Oc3ccc(-c4noc(-c5ccncc5)n4)cc3)C2)c1	11µM*	4µM*	u	18µM*
O=C(NC1CC1)C1CCCN1C(=O)c1cccc(-c2ccccn2)c1 (centres undefined)	x	x	-17%[138 µM]	-13%[172 µM]
O=C1NCc2ccccc2CC12CCCCN2Cc1cnc2ccccc2c1 (centres undefined)	x	x	-8%	u
Cc1nc(-c2ccc(Cl)cc2)n(Cc2ccc(F)cc2)c(=O)c1CCO	-6%	i	u	20µM*
CCOC(=O)c1ccc(NC(=O)c2ccc3c(c2)N(CC)C2CCCN2C3=O)cc1 (centres undefined)	-4%	i	-40%	u
O=C(NCC1CC1)c1ccc2c(c1)OCCN(c1ccccc1)C2	-4%[70.6 µM]	i	u	11µM*
Cc1cc(C)cc(NC(=O)Cn2c(-c3cccc(Cl)c3)nc(C)c(CCO)c2=O)c1	5%	i	-12%	u
Cc1cn2nc(C(=O)NCc3ccccc3Cl)cc2c(=O)[nH]1	19%	u	-12%	-7%
CN(Cc1ccccc1)C(=O)C[C@@H]1CCNC[C@@H]1Cc1cc(CC2CCCCC2)on1	u	i	45µM*	28µM*
Cc1ccc(-c2ncc(C(=O)Nc3ccccc3)c(-c3ccncc3)n2)cc1	-8%	i	-4%	u
